In the library only some 5.7% were active in any assay of this set; here they are far more common.
hcDAF-12 act – H. contortus DAF-12 nuclear receptor activators, primary screen, cell-based, luminescence, HEK293, lit1-tk-luc reporter | AID 652067, 2013 | 370,000 compounds, 1.4% hits | activation, % at 6.8 µM | HEK293 hcDAF-12 lit1-tk-luc reporter; 0% DMSO, 100% Δ7-dafachronic acid;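 active = activation above the mean of all tested compounds plus 3 SD, cut at about 5.5% in these data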;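 note: 100% = response to 3 µM Δ7-dafachronic acid high control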
AHR activator – AHR activators, primary screen, cell-based, luminescence, luciferase reporter, human. AHR-responsive luciferase reporter cells. activation, % at 5 µM. 320,000 compounds, 2.5% hits. AID 2796, 2010; in the data active = activation above about 47%;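 note: 0% = vehicle wells and 100% = reference agonist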
Target sequence (P35869 whole entry, looked up): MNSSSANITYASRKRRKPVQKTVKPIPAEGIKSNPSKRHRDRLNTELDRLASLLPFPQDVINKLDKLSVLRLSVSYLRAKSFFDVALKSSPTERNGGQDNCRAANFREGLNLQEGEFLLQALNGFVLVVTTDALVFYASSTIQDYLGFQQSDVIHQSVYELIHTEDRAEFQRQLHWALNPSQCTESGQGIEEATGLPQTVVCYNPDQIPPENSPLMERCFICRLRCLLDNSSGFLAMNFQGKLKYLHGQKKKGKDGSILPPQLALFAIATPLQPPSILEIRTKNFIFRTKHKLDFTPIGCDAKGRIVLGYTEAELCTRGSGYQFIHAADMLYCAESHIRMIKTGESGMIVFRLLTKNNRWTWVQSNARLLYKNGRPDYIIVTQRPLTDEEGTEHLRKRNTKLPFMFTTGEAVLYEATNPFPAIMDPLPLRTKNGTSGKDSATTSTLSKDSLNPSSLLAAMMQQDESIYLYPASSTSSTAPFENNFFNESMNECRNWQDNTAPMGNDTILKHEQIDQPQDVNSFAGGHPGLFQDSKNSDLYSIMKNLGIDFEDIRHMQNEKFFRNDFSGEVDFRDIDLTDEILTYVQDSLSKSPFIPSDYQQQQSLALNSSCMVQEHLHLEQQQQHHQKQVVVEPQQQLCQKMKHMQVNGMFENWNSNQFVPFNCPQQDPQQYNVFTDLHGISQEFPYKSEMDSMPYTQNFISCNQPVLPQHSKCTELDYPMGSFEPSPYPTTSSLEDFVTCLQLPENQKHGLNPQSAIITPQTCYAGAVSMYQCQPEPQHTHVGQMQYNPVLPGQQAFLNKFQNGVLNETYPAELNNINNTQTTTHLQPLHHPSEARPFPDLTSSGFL
ssDAF12 agonist – S. stercoralis DAF-12 nuclear receptor activators, primary screen, cell-based, luminescence, HEK293, GRIP1 co-expression, lit1-tk-luc. Nuclear hormone receptor DAF-12 (Strongyloides stercoralis). HEK293 ssDAF-12/GRIP1 lit1-tk-luc reporter; % of 3 µM dafachronic acid response. activation, % at 6.8 µM. 370,000 compounds, 1% hits. AID 652126, 2013;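 active = activation above the mean over all tested compounds plus 3 SD, cut at about 0.9% in these data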;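 note: 0% = DMSO-only wells and 100% = 3 µM delta7-dafachronic acid wells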
DAX1 inh-1 – DAX1 (NR0B1) inhibitors, primary screen, cell-based, HEK293, Gal4-DAX1, luciferase luminescence; AID 504766, 2011; 340,000 compounds, 0.99% hits; HEK293 Gal4-DAX1 luciferase reporter; inhibition, % at 6.75 µM; Nuclear receptor subfamily 0 group B member 1 (Homo sapiens), P51843;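 active = inhibition above the mean over all tested compounds plus 3 SD, cut at about 4.2% in these data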;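 note: 0% = DAX1-transfected cells with DMSO and 100% = empty-vector control cells with DMSO; inhibition shows as a rise in luminescence from relieved DAX1 repression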
DAX1 inh-2 – DAX1 (NR0B1) inhibitors on StAR promoter, primary screen, cell-based, luminescence, SF-1 (NR5A1), full-length DAX-1; inhibition, % at 6.8 µM; 370,000 compounds, 1.1% hits; AID 652010, 2013; HEK293T StAR-luciferase reporter, SF-1/DAX-1 repression relief;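 active = inhibition above the mean over all tested compounds plus 3 SD, cut at about 3.6% in these data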;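 note: 0% = DAX-1 cells with DMSO and 100% = cells lacking DAX-1 with DMSO; higher inhibition means more luminescence from relief of DAX-1 repression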
hgDAF-12 ag – H. glycines DAF-12 receptor agonists, primary screen, cell-based, luminescence, HEK293, GAL4 fusion, UAS-luciferase; Nuclear hormone receptor DAF-12 (Heterodera glycines), GAL4 fusion; HEK293 GAL4-hgDAF12 UAS-luciferase reporter, agonist luminescence; normalized to butyrate control; activation, % at 6.8 µM; 370,000 compounds, 1.8% hits; AID 687014, 2013;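 active = activation above a cutoff set at the mean of all screened compounds plus 3 SD, cut at about 10% in these data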;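 note: 0% = DMSO wells and 100% = sodium butyrate wells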
hgDAF12 ag – H. glycines DAF-12 receptor agonists, confirmation, cell-based, luminescence, HEK293, GAL4-LBD fusion | shares compounds with hgDAF-12 ag | HEK293 GAL4-hgDAF12 luciferase reporter, agonist mode; percent of butyrate response | activation, % at 6.8 µM | 3,300 compounds, 80% hits | AID 743050, 2013;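 active = mean activation over triplicate wells above the hit cutoff derived from the earlier primary screen, cut at about 11% in these data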;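 note: 0% = DMSO low control and 100% = 2 mM sodium butyrate high control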
LXR ag 2 – LXR agonists, Gal4 luciferase reporter, confirmation, counter-screen for hgDAF-12 agonist project, cell-based, luminescence, HEK293, H. glycines campaign; shares compounds with hgDAF-12 ag; 24 h; activation, % at 6.8 µM; 3,300 tested, under 10 active; AID 743051, 2013;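 active = mean activation of the triplicate above a set limit carried over from the primary screen, none filed active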
Active calls of the source: *; x = no result given.

SMILES	hcDAF-12 act	AHR activator	ssDAF12 agonist	DAX1 inh-1	DAX1 inh-2	hgDAF-12 ag	hgDAF12 ag	LXR ag 2
COc1ccc(C2=Nc3ccccc3N(C(=O)c3ccc4c(c3)OCO4)C2C(=O)Nc2c(C)cccc2C)cc1 (stereo not drawn)	1	x	0	x	0	14*	2	0
COc1ccc(C(=O)NCC(=O)OCc2nc(N)nc(Nc3ccccc3C)n2)cc1	0	1	-1	0	0	0	x	x
Cc1ccc2oc(-c3ccc(C)c(NC(=O)Cc4cccs4)c3)nc2c1	0	0	0	1	0	1	x	x
O=C(NCc1cccs1)c1cc(-c2ccc(O)cc2)on1	4	5	-1	5.7*	3	15*	18*	1
COc1cccc(CN(C)C(=O)[C@@H](NC(=O)c2ccc(C)cc2)C(C)C)c1	-1	1	-1	-1	0	-2	x	x
CC(C)(C)NC(=S)NNC(=O)c1cccc(Br)c1	1	2	-1	2	1	21*	5	0
CCc1ccn2cc(-c3ccc4c(c3)OCO4)nc2c1	1	-9	-2	x	0	-3	x	x
CN(C)CCCNc1nc(-c2ccccc2)nc2ccccc12	4	20	0	-1	0	-1	x	x
C/C(=N\NC(=O)c1ccc(C)cc1C)c1ccc(-n2ccnc2)cc1	3	22	-1	0	1	14*	0	0
Cc1ccc(OCc2nc3ccccc3[nH]2)cc1	6.0*	-7	0	0	4.2*	16*	13*	1
CC(=O)NC(CC(=O)OCC(=O)NCCc1ccccc1)c1ccccc1 (stereo not drawn)	0	4	-1	1	2	-1	x	x
Cc1ccccc1NC(=O)c1cnc2ccccn2c1=O	4	-3	0	-1	4.2*	16*	16*	1
Cc1ccc(O)c(C2=NNC(c3ccc(Cl)cc3)C2)c1 (stereo not drawn)	5.7*	5	1	2	3	15*	13*	1
COc1ccc(C(=O)Nc2cccc(C(=O)N/N=C/c3ccc(OC)cc3OC)c2)cc1	-1	36	-1	-3	0	5	x	x
O=C(Nc1ccn(-c2ccccc2)n1)c1ccccc1Br	0	4	0	2	1	20*	5	0
CN1CCN(c2ccc(-c3cc(NC=O)c4ncc(-c5ccc(F)cc5)n4c3)cc2)CC1	0	x	0	x	1	17*	8	0
Cc1noc(C)c1C(=O)OCC(=O)Nc1ncc(Cl)c(C)c1Cl	-1	2	-1	-1	1	1	x	x
Cc1cc(C)n(CCC(=O)N2CCN(S(=O)(=O)c3ccccc3)CC2)n1	-1	0	-1	2	0	1	x	x
O=C(Nc1ccccc1F)c1ccc2sc([C@@H]3O[C@H](CO)[C@H](O)[C@H](O)[C@H]3O)nc2c1	2	x	0	x	1	14*	8	0
O=C(c1cc(N2CCOCC2)c(F)cc1[N+](=O)[O-])N1CCOCC1	1	-1	-1	1	0	2	x	x
CCCCOCC1CN(CCCC)S(=O)(=O)c2c(cccc2Sc2ccc(SC)cc2)O1 (stereo not drawn)	-2	x	-1	x	1	-1	x	x
O=C(CSc1ccc(-c2ccc(-n3cccn3)cc2)nn1)Nc1ccccc1F	-1	6	0	2	0	4	x	x
Nc1c(C(=O)Nc2ccc(F)cc2)sc(=S)n1-c1ccccc1F	1	0	-2	1	1	4	x	x
CC(C)Cc1nnc(NC(=O)Nc2ccccc2)s1	2	17	-2	0	2	21*	14*	0
O=C(C=C1SCCS1)/C=C/c1ccco1	4	0	0	0	3.7*	15*	14*	1
SMILES	hcDAF-12 act	AHR activator	ssDAF12 agonist	DAX1 inh-1	DAX1 inh-2	hgDAF-12 ag	hgDAF12 ag	LXR ag 2
O=C(CCCc1ccncc1)c1ccccc1	1	x	0	3	1	13*	9	0
Cc1ccc(SCc2c(C(=O)N/N=C/c3cccs3)nnn2-c2nonc2N)cc1	-1	x	-1	-1	-2	-5	x	x
Cc1ccc(Nc2ncnc(N)n2)cc1	2	3	-1	0	0	19*	5	0
CCCCNc1cccc2c1S(=O)(=O)N[C@H](CC(C)C)CO2	-2	x	-1	x	-1	-3	x	x
C[C@]12CCC[C@H](O1)[C@H]([C@@H](O)c1ccccc1)O2	x	0	x	2	x	x	x	x
CCN(CC)c1ccc(NC(=O)c2ccccc2F)cc1	5.6*	-2	1	0	2	14*	21*	1
O=C(NCCCN1CCOCC1)c1cc(-c2ccc(O)cc2)on1	2	0	0	2	1	8	x	x
C/C(=N\NC(=O)c1ccn[nH]1)c1cn(C)nc1C	3	25	1.3*	2	2	15*	10	0
Cc1ccccc1NC(=O)c1cc2ccccn2n1	6.0*	14	1	2	3	19*	13*	1
CCC(=O)NC(=S)NNC(=O)COc1ccc(Br)cc1	0	4	0	-1	0	-1	x	x
Fc1cccc(Cl)c1CN1CCN(c2nc3ccccc3s2)CC1	6	x	1	4	3	13*	11*	0
Cc1cc(C(=O)CSc2nnnn2C)c(C)n1-c1cccc(F)c1	3	2	-1	2	2	14*	15*	1
CCOC(=O)[C@H]1[C@H]2COc3cc(OC)ccc3[C@@H]2N2C(=O)c3c(C)cc(C)cc3NC(=O)[C@@]12C	-1	0	-1	0	0	1	x	x
CCc1c(-c2ccc(F)cc2)ncn1CCc1ccccc1OC	-1	x	-2	x	-1	0	x	x
Brc1c(CSc2nc3ccccc3s2)nc2ncccn12	1	10	0	1	3	16*	12*	1

Screening data (PubChem BioAssay)
